13 molecules from PubChem BioAssay (NCI) can be followed below.

This is part of a sample that, as a whole, favours compounds with a hit. Of some 83,000 tested, about 20% had one in any assay.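 Assay: single dose, 48 h. Readout: percent growth (0 = no net growth; negative = cell death). Active: <10.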 Values without a mark were called inactive. Calls of active or inactive are those of the source.

Common to all, as to experiment: NCI-60 one-dose screen, 48 h (100 = growth as untreated, 0 = no growth, -100 = all killed)
Common to all, as to conditions: 10 µM unless noted

For assay [1], the system named is HCT-15 colon.
Assay [2] relates to HT29 colon.
Assay [3] has as its system SNB-75 CNS.
Assay [4] relates to SNB-19 CNS.
Assay [5] deals with U251 CNS.
The test system of assay [6] is PC-3 prostate.
Assay [7] relates to SK-MEL-5 melanoma.
For assay [8], the system named is UACC-62 melanoma.
Assay [9] has as its system SK-MEL-28 melanoma.
Assay [10] concerns SK-MEL-2 melanoma.
The test system of assay [11] is EKVX NSCLC.
For assay [12], the system named is SN12C renal.
Assay [13] has as its system UO-31 renal.
Assay [14] has as its system TK-10 renal.
In assay [15] the test system is ACHN renal.
Assay [16] deals with CAKI-1 renal.
The subject of assay [17] is A498 renal.
The test system of assay [18] is CCRF-CEM leukemia.
Assay [19] has as its system MOLT-4 leukemia.
Assay [20] has as its system LOX IMVI melanoma.

As for `O=C1CSC(c2cn(-c3ccccc3)nc2-c2ccc(Cl)cc2)N1c1ccccc1` (stereo not given), the growth in assay [1] is 101%; in assay [2], 106%; in assay [3], 99.9%; in assay [4] it was 112%; in [5] it was 106%; in [6] it was 99.7%. In addition, the growth is 99.4% in [7]; 99% in [8]; 118% in [9]; 112% in [10]; 98.8% in [11]; 114% in assay [12]. The growth was 83.8% in assay [13]; 118% in [14]; 104% in assay [15]; 92.3% in [16]; 125% in [17]; 103% in assay [18]. Also, the growth in assay [19] was 114%.

Take `C#CCOc1cccc(/C(N)=N/C(N)=N/c2nc3ccccc3s2)c1`: the growth in assay [1] is 57.4%; in [2] it was 108%; in [3], 109%; in assay [4] it was 95.5%; in assay [5] it was 84.9%; in assay [6], 69.8%. In addition, the growth in [7] is 95.3%; in [8] it was 92.3%; in assay [20], -1.89% (active); in assay [10] it was 103%; in assay [11] it was 73.8%; in assay [12], 66%. The growth in assay [13] was 91.8%; in assay [14] it was 148%; in [15] it was 81.4%; in assay [16], 73.5%; in assay [17], 122%; in assay [18] it was 76.5%. Also, in assay [19], the growth is 71.8%.

On to `CS(=O)(=O)c1ccc(/C(=N/N=C(N)N)c2ccc(F)cc2)cc1`, for which the growth in assay [1] was 74.9%; in assay [2], 91.5%; in assay [3] it was 94.6%; in assay [4] it was 63%; in [5] it was 67.2%; in assay [6], 73.9%. For the same molecule, the growth in assay [7] is 82.8%; in assay [8] it was 74.6%; in [9], 95.5%; in [10], 97.2%; in [11], 85.3%; in assay [12] it was 106%. Moreover, the growth in assay [13] is 92.7%; in assay [14], 92%; in assay [15], 98%; in [16], 51.4%; in assay [17], 88.8%; in [18], 74.9%. Moreover, in [19], the growth is 103%.

Regarding `O=S(=O)(Oc1ccc(-c2cn3ccsc3n2)cc1)c1cccc(C(F)(F)F)c1`, the growth in assay [1] is 96.8%; in [2], 107%; in assay [3], 102%; in [4], 96.4%; in assay [5], 100%; in assay [6], 97.9%. The growth was 98.3% in [7]; 81.3% in assay [8]; 112% in assay [20]; 101% in assay [10]; 94.3% in assay [11]; 104% in [12]. Further, the growth in assay [13] was 93.1%; in assay [15], 98.4%; in [16], 89.9%; in [18] it was 100%; in assay [19] it was 97.6%.

As to `COC(=O)c1cccc(NC2=C(Cl)C(=O)C(C)=C(C)C2=O)c1`, the growth in [1] was 112%; in assay [2], 105%; in [3], 60.7%; in assay [4], 87%; in [5], 102%; in [6] it was 71.9%. For the same molecule, the growth is 95.6% in [7]; 85.5% in assay [8]; 110% in assay [9]; 98% in assay [10]; 92.2% in [11]; 92.6% in assay [12]. Also, the growth was 89.4% in assay [13]; 150% in assay [14]; 104% in assay [15]; 94.2% in assay [16]; 87.7% in [17]; 6.54% (active) in assay [18]. Moreover, the growth in [19] was 11.3%.

With `CN1CCN(c2ccc(Nc3nc(NCCNS(=O)(=O)c4ccc(Cl)cc4)c4sccc4n3)cc2)CC1`, the growth in assay [1] was 47.7%; in [2] it was 44.3%; in assay [3], 72.9%; in [4], 104%; in [5], 60.1%; in [6], 81.8%. In addition, the growth in [7] was 93.6%; in assay [8] it was 98.5%; in assay [20] it was 92%; in assay [10], 110%; in assay [11] it was 91.6%; in assay [12] it was 97.7%. Also, the growth was 80% in assay [13]; 128% in [14]; 98.2% in assay [15]; 72.8% in assay [16]; 94.2% in assay [17]; 75.7% in assay [18]. Moreover, the growth in assay [19] was 73.6%.

For `CCC1=Cc2c(OC)cccc2OC12C=Cc1c(OC)cccc1O2` (stereo not given), the growth in assay [1] is 13.4%; in assay [2], 4.59% (active); in [3] it was 18.6%; in assay [4], 24.8%; in assay [5] it was 24.7%; in [6], 36.1%. Moreover, the growth in assay [7] was 25.7%; in assay [8], 26.2%; in assay [9], 52%; in assay [10] it was 65.8%; in assay [11], 52.4%; in assay [12] it was 42%. The growth in [13] is 39.8%; in [14], 101%; in [15] it was 35.9%; in [16] it was 28.4%; in assay [17] it was 6.92% (active); in assay [18] it was 16.2%. Moreover, the growth in assay [19] is 15.8%.

On to `CN(C)CCCOc1ccc(C(=C(c2ccccc2)C2CCCC2)c2ccc(OCCCN(C)C)cc2)cc1`, for which the growth in [1] was -89.2% (active); in assay [2], -86.3% (active); in assay [3], -66.1% (active); in [4], -80.4% (active); in [5], -74.4% (active); in assay [6] it was -65.5% (active). The growth is -95.7% (active) in [7]; -91.6% (active) in assay [8]; -84.3% (active) in assay [20]; -94.3% (active) in assay [10]; -82.2% (active) in assay [11]; -82.2% (active) in [12]. In addition, the growth in assay [13] was -96.8% (active); in [14], -93% (active); in assay [15], -94.5% (active); in [16], -79.3% (active); in [17], -82.4% (active); in [18], -35.2% (active). Besides, the growth in assay [19] was -58% (active).

For `C#CCOc1ccccc1C(OC(=O)c1ccccc1)C(=O)NC(C)(C)C(C)(C)C` (stereo not given), the growth in assay [1] was 78.3%; in assay [2], 74.6%; in [3], 71.4%; in assay [4] it was 95.1%; in [5] it was 87.1%; in assay [6], 60.7%. In addition, the growth in assay [7] was 80.8%; in [8], 66.9%; in assay [9], 101%; in assay [10] it was 90.6%; in assay [11], 75.3%; in assay [12], 95.7%. Moreover, the growth in assay [13] was 62.7%; in assay [14], 101%; in assay [15], 97.2%; in [16], 63.5%; in assay [17], 120%; in assay [18], 79.5%. The growth in [19] was 40.6%.

Take `CN1CCN(Cc2ccc(NC(=O)c3cncc(C#Cc4cnc5ccc(O[C@@H]6CCOC6)nn45)c3)cc2C(F)(F)F)CC1`: the growth in assay [1] is -40.4% (active); in assay [2], -54.6% (active); in [3], -98.4% (active); in assay [4], -48.9% (active); in assay [5] it was -72.9% (active); in assay [6], -40.4% (active). For the same molecule, the growth was -97.4% (active) in assay [7]; -76.3% (active) in assay [8]; -82.4% (active) in assay [9]; -78.3% (active) in [10]; -85.8% (active) in assay [11]; -77.4% (active) in assay [12]. The growth in [13] is -91.8% (active); in [14], -83.5% (active); in assay [15], -100% (active); in assay [16], -96.8% (active); in [17] it was -94.7% (active); in [18] it was -15.8% (active). Besides, the growth in assay [19] was -26% (active).

Turning to `CNC(=O)c1cc(-n2ccc3cc(NC(=O)Nc4ccc(N5CCN(C)CC5)c(C(F)(F)F)c4)ccc32)ccn1`, the growth in assay [1] is 23.8%; in [2], 0.845% (active); in assay [3], 56.3%; in assay [4], 83.1%; in [5], 46.6%; in assay [6], 60.8%. Further, the growth in assay [7] is 79%; in [8], 98.7%; in assay [9] it was -85.6% (active); in [10] it was 87.2%; in assay [11], 84.5%; in assay [12], 94.6%. Further, the growth in assay [13] is 42%; in assay [14] it was 121%; in assay [15], 77.4%; in assay [16] it was 85.8%; in [17] it was 87.9%; in assay [18], 7.32% (active). For the same molecule, the growth in [19] is -12.8% (active).

Take `COc1ccc2c(c1)C=CC1(O2)Oc2ccc(OC)cc2C=C1C` (stereo not given): the growth is 24.7% in [1]; 4.04% (active) in [2]; -8.45% (active) in [3]; 27.5% in assay [4]; 12.3% in [5]; 29.8% in assay [6]. The growth is 24.9% in assay [7]; 19.1% in [8]; 22.2% in assay [20]; 47.3% in assay [10]; 47.3% in assay [11]; 51.9% in assay [12]. In addition, the growth in assay [13] was 44.9%; in assay [14] it was 98%; in [15], 38%; in assay [16] it was 30.3%; in assay [17], 7.58% (active); in assay [18] it was 7.74% (active). Besides, the growth in assay [19] is 9.45% (active).

For the molecule `Cn1c(SCC(=O)c2ccc(F)cc2)nc2ccccc2c1=O`, the growth was 104% in [1]; 101% in [2]; 91.1% in [3]; 96.9% in [4]; 95.3% in [5]; 94.8% in [6]. Besides, the growth was 91.6% in [7]; 82.2% in assay [8]; 96.3% in assay [20]; 105% in assay [10]; 79.6% in [11]; 91.4% in assay [12]. Further, the growth was 74.2% in [13]; 120% in assay [14]; 96.4% in assay [15]; 87.7% in assay [16]; 99.5% in assay [17]; 90.3% in assay [18]. Further, the growth in assay [19] was 95.8%.
